G9a block: G9a (human) methyltransferase inhibition | Q96KQ7 | G9a H3K9 monomethylation, AlphaScreen, 2 h | Potency, µM (doses to about 102 µM), for inactives: at the highest dose activity, negative = inhibition, actives largely listed as inhibitors | 350,000 tested, 8.8% active; further: on the % scale 0 is the no-effect control and ±100 the full control effect; nearly all actives have a fitted effect of over 75% in size
Target sequence (Q96KQ7 913-1193 limits assumed): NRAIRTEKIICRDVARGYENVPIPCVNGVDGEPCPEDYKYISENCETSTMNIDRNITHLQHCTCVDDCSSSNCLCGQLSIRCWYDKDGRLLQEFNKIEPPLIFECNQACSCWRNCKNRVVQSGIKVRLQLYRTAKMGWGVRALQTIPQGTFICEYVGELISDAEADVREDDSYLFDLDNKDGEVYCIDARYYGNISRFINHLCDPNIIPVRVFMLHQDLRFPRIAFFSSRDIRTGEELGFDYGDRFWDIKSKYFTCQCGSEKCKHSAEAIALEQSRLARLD
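G9a (20 nM) preincubated 15 min RT with compounds, then 500 nM biotinylated H3K9 peptide and 20 uM SAM added; 2 h RT reaction. Monomethyl-H3K9 product detected by AlphaScreen with anti-H3K9me1 antibody, streptavidin donor and anti-rabbit IgG acceptor beads.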
Sfp inh: Sfp phosphopantetheinyl transferase inhibition; Q9F4F7; Biochemical Sfp PPTase activity, qHTS; Potency, µM, inactives show largest response in the series, negative = inhibition, hits mostly inhibitors; 310,000 tested, 3.5% active;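 further: the enzyme is Sfp with the accession as filed and its product quenches rhodamine fluorescence; 0% = enzyme reaction without inhibitor and -100% = no enzyme wells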
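Reaction rates are the 30-min fluorescence difference (ex 525, em 598 nm) in wells containing 15 nM Sfp, 5 uM rhodamine-CoA and 12.5 uM BHQ-2-YbbR at pH 7.6 with 10 mM MgCl2.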
HP1b chromo inh: HP1-beta chromodomain-methylated histone interaction inhibition; P83916; Potency, µM (highest dose often 114 µM), without a hit: at the top dose activity change, negative = inhibition, actives largely listed as inhibitors; 390,000 tested, 0.56% active; AID 540317; AlphaScreen HP1-beta / biotin-H3K9me3 peptide binding; further: nearly all actives have a fitted effect of over 70% in size
Target sequence (P83916 whole entry, looked up): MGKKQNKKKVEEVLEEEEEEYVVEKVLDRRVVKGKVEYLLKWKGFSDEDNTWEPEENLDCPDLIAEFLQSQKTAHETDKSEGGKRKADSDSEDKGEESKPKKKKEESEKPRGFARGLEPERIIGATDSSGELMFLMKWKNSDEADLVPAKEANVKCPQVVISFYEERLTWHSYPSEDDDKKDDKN
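Compound inhibition of the preformed complex between 50 nM HP1-beta and 50 nM biotinylated H3K9me3 peptide was read by AlphaScreen. Buffer was PBS pH 7.4 with 0.01% Tween-20. Incubations ran 30 min at room temperature, with 10 ug/mL donor/acceptor beads.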
JMJD2A Tudor: blocks the human JMJD2A Tudor domain. Potency, µM (titrated, usually from 114 µM), for inactives: at the highest dose activity change, negative = inhibition, most hits filed as inhibitors. 390,000 tested, 4.4% active. AlphaScreen JMJD2A-Tudor / H3K4me3 peptide binding; further: on the % scale 0 is the no-effect control and ±100 the full control effect; nearly all actives have a fitted effect of over 50% in size
BAZ2B inh: inhibitors of human BAZ2B bromodomain. AID 504333. Potency, µM (doses to about 114 µM), inactives show at the highest dose activity change, negative = inhibition, usual class: inhibitors. AlphaScreen BAZ2B-H3K14Ac peptide displacement. 360,000 tested, 4.4% active. Q9UIF8; further: on the % scale 0 is the no-effect control and ±100 the full control effect; nearly all actives have a fitted effect of over 60% in size
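AlphaScreen luminescence quantifies BAZ2B engagement of H3K14Ac peptide; the protein and biotinylated peptide are both at 50 nM final, buffer PBS pH 7.4 with 0.01% Tween-20, all steps at room temperature.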
* hit, by the source's call; ? = inconclusive; . = no result given; ! = not confirmed by another sample; [ ] = remark or other dose. Only some compounds are listed: those with a hit (about 12% of all), similar ones and a draw of the others. The call rests on the fitted dose curve; in most records, active means well fitted curve in the direction sought with a large enough effect; inconclusive means small, poorly fitted or top-dose-only effect, or another doubt; inactive means no such curve, though single readings can be large; an effect the other way counts as inactive or inconclusive. Potency means the concentration at half of the fitted maximal effect.

SMILES	G9a block	Sfp inh	HP1b chromo inh	JMJD2A Tudor	BAZ2B inh
CCOc1ccc(Br)cc1C1C(C(=O)OC)=C(C)NC2=C1C(=O)c1ccccc12 (stereo not given)	?	.	?	25.1µM*	22.4µM*
CCOC(=O)CSC1=C(C#N)C(c2ccc(OC)cc2)C2=C(CC(C)(C)CC2=O)N1 (stereo not given)	-10.5%[12.7 µM]	35.5µM*	26.4%	-17.6%[11.4 µM]	-27.3%
CC(Oc1ccc(F)cc1)C(=O)Nc1nc(-c2ccccn2)cs1 (stereo not given)	?	.	6.7%	35.5µM*	44.7µM*
COc1ccc(N2CC(C(=O)Nc3nnc(SCc4cccnc4)s3)CC2=O)cc1 (stereo not given)	50.1µM*	-14.7%	30.9%	-13.1%	-13.5%
CC(OC(=O)c1nsc(Cl)c1Cl)C(=O)NCCc1ccccc1 (stereo not given)	3.8%	3.3%	20.2%	-3.5%	4.0%
Cc1cc(Cl)c(OCCCN(C)C)c(Br)c1	11.2µM*	-7.1%	?	8.91µM*	-37.0%
O=C(c1ccc(F)cc1)n1nc(-c2ccccc2)nc1NCc1ccc(F)cc1	67.2%[59 µM]	.	72.8%	37.1%	27.3%
C=C(C)[C@@H]1CC=C(CO)CC1	.	.	18.9%	-18.6%	.
COc1ccccc1/C=C1/C(=O)N(c2ccc([N+](=O)[O-])cc2)N=C1C	?	18.0%	-1.6%	?	-36.3%
COC(=O)c1cc2sc(C)cc2n1Cc1ccc(F)cc1Cl	71.6%[59 µM]	.	99.7%	71.6%	64.4%
Cc1cnc(-c2nnc(N(C)C(=O)C3CCCO3)s2)cn1 (stereo not given)	-20.7%	-3.5%	54.4%	-25.2%	3.5%
COc1cc(C(=O)NCc2cn3ccsc3n2)cc(OC)c1OC	.	.	33.8%	-1.9%	.
COC(=O)c1c(NC(=O)c2ccccc2[N+](=O)[O-])sc2c1CC(C)(C)NC2(C)C	2.6%[59 µM]	3.4%	-3.2%	-27.0%	-2.3%
COc1cc(C(=O)O/N=C2/C=C(C)C(=O)C=C2C)cc(OC)c1OC	-11.3%[59 µM]	5.6%	60.5%	-12.6%	-8.9%
Fc1ccccc1OCCCCCN1CCCC1	-4.9%[59 µM]	10.0%	0.9%	-30.8%	-2.6%
O=C(Nc1cccc2ccccc12)ON=C1CCCCC1	.	.	-10.6%	-24.1%	.
COc1cc2c(cc1OC)/C(=C/C(=O)c1ccccc1)NCC2	?	-4.1%	-17.3%	?	?
COc1ccc(CCN(C)C(=O)C2CCCN(C3CCN(Cc4ccccc4)CC3)C2)cc1OC (stereo not given)	31.6µM*	-23.9%	22.4µM*	7.94µM*	35.5µM*
O=C(Nc1cc(Cl)ccc1Cl)c1cc([N+](=O)[O-])cc(Br)c1O	.	.	-23.2%	56.2µM*	.
[S-]c1nnc(-c2ccc(Br)cc2)n1-c1ccccc1.[Zn+2]	-5.3%[0.501 µM]	5.3%	20.9%	50.1µM*	79.4µM*
COc1ccc(C2C(C(C)=O)=C(O)C(=O)N2C)c(OC)c1 (stereo not given)	44.7µM*	-8.7%	19.5%	?	-36.6%
O=c1c2ccccc2sn1-c1ccccc1	?	0.501µM*	?	3.98µM*	7.94µM*
CC(NC(=O)c1cc(=O)[nH]c2ccc(Br)cc12)c1ccccc1 (stereo not given)	11.2%	17.7%	.	.	-7.0%
CCOC(=O)c1cc(CC)sc1NC(=O)c1ccc(N2CCOCC2)c([N+](=O)[O-])c1	-40.4%	-2.6%	9.9%	-20.5%	-38.8%
CC(Oc1ccccc1)C(=O)OCC(=O)NC(=O)NC1CCCCC1 (stereo not given)	7.4%[12.7 µM]	.	38.3%	-14.5%	4.8%
SMILES	G9a block	Sfp inh	HP1b chromo inh	JMJD2A Tudor	BAZ2B inh
CCOC(=O)c1[nH]c(CN2CCN(c3ccc(OC)cc3)CC2)c(C(=O)OCC)c1C	22.4µM*	7.7%	44.7µM*	50.1µM*	14.1µM*
COc1ccc(S(=O)(=O)NC2(C(F)(F)F)NC(=O)N(CCc3ccc(OC)c(OC)c3)C2=O)cc1 (stereo not given)	50.1µM*!	13.2%	26.7%	-10.2%	-17.4%
C#CCOCCOCCOCCNc1nc(N2CCN(C(=O)[C@H](CCC(=O)O)n3cc(C(N)CC(C)C)nn3)CC2)nc(N2CCN(C(=O)[C@H](CCC(=O)O)n3cc(C(N)CC(C)C)nn3)CC2)n1 (stereo not given in full)	10.0%[12.7 µM]	0.3%	22.9%	79.4µM*	79.4µM*
Cc1c(C(=O)O/N=C(\N)c2ccccn2)cccc1[N+](=O)[O-]	31.6µM*	6.5%	0.7%	11.2µM*	-27.5%
C=C(C)CCC1(C)NC(=O)N(c2ccccc2)N1 (stereo not given)	?	-9.1%	26.3%	-1.8%	-18.6%
COc1cc([N+](=O)[O-])cc(/C=N/NC(=O)c2cccnc2)c1O	.	1.0%	13.0%	22.4µM*	17.8µM*
Cc1ccc(/C=N/n2c(-c3cccnc3)n[nH]c2=S)o1	28.2µM*	56.2µM*	40.1%	5.01µM*	?
Cc1cccc(NC(=O)CN2CCN(C(=O)c3cncn3-c3ccc(F)cc3)CC2)c1C	17.4%[12.7 µM]	.	31.7%	-12.5%	14.9%
Cn1c(C(=O)N2CCN(C(=O)c3ccco3)CC2)cc2c(=O)n3ccccc3nc21	?	20µM*	32.0%	-20.8%	9.8%
NC(=O)N/N=C/c1c(F)c(F)c(F)c(F)c1F	.	27.7%	-2.0%	11.2µM*	-1.6%
COc1cc(/C=C2/C(=O)N(c3cccc(Br)c3)N=C2C)cc(OC)c1O	10µM*	?	28.2µM*	28.2µM*	10µM*
Cc1cc(C)c(C)c(OCC(=O)Nc2ccc(S(=O)(=O)Nc3nc(C)cc(C)n3)cc2)c1	14.1µM*	.	11.7%	-21.5%	-14.6%
C#CCOCCOCCOCCNc1nc(N2CCN(C(=O)[C@H](CCC(=O)O)n3cc(C(N)Cc4ccc(O)cc4)nn3)CC2)nc(N2CCN(C(=O)[C@H](Cc3ccc(O)cc3)n3cc(C(N)[C@H](C)CC)nn3)CC2)n1 (stereo not given in full)	-25.9%[12.7 µM]	-14.8%	.	.	50.1µM*
CCOC(=O)C1CCCN(Cc2cc(Br)c(OC)cc2OC)C1 (stereo not given)	?	-21.1%	?	2.82µM*	50.1µM*
O=C(O)c1cccc2c1-c1ccc(Cl)cc1C2=O	.	.	37.6%	-14.6%	.
COc1ccc(/C=C/C(=O)NCC(c2ccc(F)cc2)N2CCOCC2)cc1OC (stereo not given)	79.4µM*	3.5%	50.5%	-5.1%[11.4 µM]	-1.5%
CSc1nc(-c2ccc(C)cc2)nc(N)c1C#N	6.7%	17.0%	32.6%	-7.0%	3.3%
Cc1cc(C)cc(NC(=S)NN)c1	10µM*	15.5%	-10.8%	-27.6%	-21.1%
COc1ccc(-n2ncc3c(=O)n(CC(C)=O)cnc32)cc1	.	6.1%	21.9%	-4.9%	-4.6%
O=C(O)C1=C[C@H](c2ccc3c(c2)OCO3)C[C@H](OCCCCO)O1	.	.	39.2%	-11.8%	.
COC(=O)c1ccc(/C=N/N2CCN(Cc3ccccc3)CC2)cc1	?	?	11.5%	-19.8%	-8.4%
CCc1ccc(OCC(O)CN2CCN(c3ccc(OC)cc3)CC2)cc1 (stereo not given)	10µM*	-15.6%	-15.7%	35.5µM*	70.8µM*
CCOC(=O)C1CCN(C(C)=C2C(=O)c3ccccc3C2=O)CC1	?	-7.9%	38.2%	-11.9%	?
CCOC(=O)c1ccc(NC(=S)NCc2ccc(S(N)(=O)=O)cc2)cc1	-7.7%	11.7%	30.3%	0.7%	3.8%
